{
  "source": "PubChem BioAssay (NCATS)",
  "note": "Results filed as inconclusive are left out. Active and inactive are the calls of the source. The call rests on the fitted dose curve; in most records, active means well fitted inhibition curve with a large enough effect; inconclusive means small, poorly fitted or top-dose-only effect; inactive means no such curve, though single readings can be large or run the other way. Potency means the concentration at half of the fitted maximal effect.",
  "data": [
    {"experiment": "BET inhibitor-based combinations targeting novel dependencies in MECOM-rearranged (r) AML: MV-4-11 cell line (AID 2202233); further: nearly all actives have a fitted effect of over 45% in size", "settings": "MV-4-11 AML viability, CellTiter-Glo luminescence, 48 h; series mostly up to 46 µM", "text": "Ecotropic viral insertion site 1 (EVI1) is located on chromosome 3q26.2 as part of the MECOM (MDS and EVI1 complex) locus. Under normal hematopoiesis, EVI1 is a regulator of hematopoietic stem cell maintenance and self-renewal and EVI1 levels decrease as the cells differentiate. In approximately 5-10% of de novo acute myeloid leukemia (AML) EVI1 is aberrantly expressed, including Chromosomal inv(3)(q21;q26.2) or t(3;3)(q21;q26.2) alterations (MECOM-r) that account for about 50% of AML with EVI1 overexpression 31. AMLs with high levels of EVI1 have a poor prognosis and an overall survival time averaging between 10-14 months. EVI1 overexpression confers resistance in leukemia cells, highlighting the need to develop new targeted therapies for EVI1 overexpressing AMLs. Here, we performed an unbiased chemical drug screening by evaluating the single agent activity of a collection of 2,480 oncology-focused, approved and investigational drugs (NCATS Mechanism Interrogation Plates, MIPE v5.0) against a panel of seven AML cell lines. These included four MECOM-r cell-lines (AML-191, AML-194, UCSD-AML1 and HNT-34) and three non-MECOM-r AMLs (MV4-11, OCI-AML3 and SET-2). Exploiting the mechanistic redundancy built in the library, we identified target-level sensitivities in MECOM-r AML cells and relative activity as compared to other AML subtypes.\nA collection of 2480 mechanistically annotated dugs (MIPE v5.0) was used to screen four 3q26.2 rearranged AML cell lines and three non-3q26.2 rearranged AML cell lines. This library purposely exploits redundancy by including multiple inhibitors of key onco-targets, while simultaneously encompassing mechanistic diversity, targeting more than 800 distinct mechanisms of action. Briefly, cells were seeded in 5 uL of growth media using a Multidrop Combi dispenser into 1536 well white polystyrene tissue culture treated plates (Corning) at a density of 500cells/well. For each cell-line, for each of the 2480 drugs in MIPE v5.0 library, an 11-point dose curve was generated via a 1536 pin-tool. Plates were incubated for 48 hr at standard incubator conditions, covered by a stainless steel gasketed lid to prevent evaporation. Cell viability was determined by luminescence based, Cell Titer Glo assay (Promega). In detail, 3 uL of Cell Titer Glo were added to each well and plates were incubated at room temperature for 15 min with a stainless-steel lid in place. Luminescence readings were taken using a Viewlux (PerkinElmer) with a 2 s exposure time per plate. Compound dose-response curves were normalized to DMSO and empty well controls on each plate. Quantitative drug activity data from dose-response curves was determined utilizing area Under the Curve (AUC) and Z-transformed AUC (Z-AUC, a mean-centering transformation applied to each individual cell-line screened).", "values": [
      {"smiles": "Cc1c(NC(=O)OC[C@@H]2COCCN2)cn2ncnc(Nc3ccc4c(cnn4Cc4cccc(F)c4)c3)c12", "Potency": "18.6 µM (active)"},
      {"smiles": "C=C1C(=O)OC2/C=C(/C)CC/C=C(/C)CCC12", "note": "(stereo not given)", "Potency": "14.8 µM (active)"},
      {"smiles": "CC(C)n1cc(-c2ccc3c(c2)N(C)CC3)c2c(NS(=O)(=O)c3ccn(C)n3)ccnc21", "Potency": "inactive"},
      {"smiles": "COc1cc(C)[nH]c(=O)c1CN1CCc2c(Cl)cc([C@H](OC)C3COC3)c(Cl)c2C1=O", "Potency": "inactive"},
      {"smiles": "COc1cccc(Nc2ncnn3ccc(CN4CC[C@@H](N)[C@H](O)C4)c23)c1", "Potency": "0.296 µM (active)"},
      {"smiles": "NC(=O)C1=C(O)[C@@]2(O)C(=O)C3=C(O)c4c(O)cccc4C[C@H]3C[C@H]2CC1=O", "Potency": "9.34 µM (active)"},
      {"smiles": "N#C/C(=C\\c1ccc(O)c(O)c1)C(=O)NCc1ccccc1", "Potency": "14.8 µM (active)"},
      {"smiles": "O=c1cc(O)c(Cl)c[nH]1", "Potency": "inactive"},
      {"smiles": "C[C@@H](Oc1cc(C(=O)Nc2ccc(C(=O)N3CCN(C)CC3)cc2)nnc1N)c1c(Cl)ccc(F)c1Cl", "Potency": "1.66 µM (active)"},
      {"smiles": "CN1C(=O)[C@@H](NC(=O)c2n[nH]c(Cc3ccccc3)n2)COc2ccccc21", "Potency": "inactive"},
      {"smiles": "CS(=O)(=O)c1ccc(-c2cnc(NCc3ccco3)n3cnnc23)cc1", "Potency": "inactive"},
      {"smiles": "COc1cc(-c2cc(-c3ccc(N4CCNCC4)cc3)cnc2C)cc(OC)c1OC", "Potency": "10.5 µM (active)"},
      {"smiles": "Cc1cc(O[C@@H](CCC(F)(F)F)c2ccc(C(=O)NCCC(=O)O)cc2)cc(C)c1-c1ccc(C(C)(C)C)cc1", "Potency": "18.6 µM (active)"},
      {"smiles": "NCC(=O)Nc1cncc(-c2nn3c(=O)cc(N4CCNCC4)nc3s2)c1", "Potency": "inactive"},
      {"smiles": "Nc1nc2cc(-c3ccc4ncc(C(=O)N5CCOCC5)n4c3)ccc2o1", "Potency": "16.6 µM (active)"},
      {"smiles": "Cc1ccc(Sc2ccccc2N2CCNCC2)c(C)c1", "Potency": "20.9 µM (active)"},
      {"smiles": "COc1cc(Oc2ccnc3cc(OC)c(OC)cc23)ccc1NC(=O)NC(C)c1nccs1", "note": "(stereo not given)", "Potency": "11.8 µM (active)"},
      {"smiles": "COc1cc(C(=O)NC(N)=Nc2ccc(C)c(NC(=O)c3ccc(-c4ccccc4)cc3)c2)cc(OC)c1OC", "Potency": "18.6 µM (active)"},
      {"smiles": "Cn1ncc(NC(=O)c2nc(-c3c(F)cccc3F)sc2N)c1N1CC[C@@H](N)[C@H](F)CC1", "Potency": "2.63 µM (active)"},
      {"smiles": "Cc1cc(OCCCc2c3n(c4c(-c5c(C)nn(C)c5C)c(Cl)ccc24)[C@H](C)CN(c2cn(C)c4ccc(C(=O)O)cc24)C3=O)cc(C)c1Cl", "Potency": "0.468 µM (active)"},
      {"smiles": "OC1CCC(Oc2cccc3cnc(Nc4ccc5nc[nH]c5c4)nc23)CC1", "note": "(stereo not given)", "Potency": "0.0525 µM (active)"},
      {"smiles": "C=C1C[C@H]2C=Nc3cc(OCCCOc4cc5c(cc4OC)C(=O)N4CC(=C)C[C@H]4C=N5)c(OC)cc3C(=O)N2C1", "Potency": "inactive"},
      {"smiles": "CC(=O)NCC(=O)N1[C@@H]2CC[C@H]1c1ccc(Nc3ncc(C(F)(F)F)c(NC4CCC4)n3)cc12", "Potency": "0.0417 µM (active)"},
      {"smiles": "c1ccc(Cn2c(-c3ccc(OCC(C4CCNCC4)n4c(-c5ccccc5)nc5ccccc54)cc3)nc3ccccc32)cc1", "note": "(stereo not given)", "Potency": "8.33 µM (active)"},
      {"smiles": "Cc1ccc(NC(=O)[C@H]2CCCN(C(=O)c3c(C)cccc3F)[C@H]2c2ccc(NC3CCCC3)cc2)cc1C(F)(F)F", "Potency": "inactive"},
      {"smiles": "CC(C)(O)CNc1ncc(-c2ccnc(Nc3ccncc3)n2)c(CC2CC2)n1", "Potency": "5.9 µM (active)"},
      {"smiles": "Cc1ccc(F)c(NC(=O)Nc2ccc(-c3cccc4[nH]nc(N)c34)cc2)c1", "Potency": "0.0074 µM (active)"},
      {"smiles": "COc1c(Nc2ncc(Cl)c(N[C@H]3[C@H](C(N)=O)[C@@H]4C=C[C@@H]3C4)n2)ccc2c1CCC(N1CCOCC1)CC2", "note": "(stereo not given in full)", "Potency": "0.525 µM (active)"},
      {"smiles": "C=CC(=O)N1CCC[C@@H](n2nc(-c3ccc(Oc4ccccc4)cc3)c3c(N)ncnc32)C1", "Potency": "2.95 µM (active)"},
      {"smiles": "O=C(CCCCCCNC(=O)c1cnc(N(c2ccccc2)c2ccccc2Cl)nc1)NO", "Potency": "3.72 µM (active)"},
      {"smiles": "CCC(=C/[C@H](C)C/C=C/C(C)=C/[C@@H](C)C(=O)[C@@H](C)[C@H](O)[C@@H](C)C/C(C)=C/C(=O)O)/C=C/[C@@H]1OC(=O)C=C[C@@H]1C", "Potency": "0.003 µM (active)"},
      {"smiles": "CC(C)(O)C1CCC(Nc2ccc3ncc(-c4cccc(C(F)(F)F)c4)n3n2)CC1", "note": "(stereo not given)", "Potency": "3.32 µM (active)"},
      {"smiles": "CC(C)c1c(-c2ccccc2)nc2c(C#N)c[nH]n2c1=O", "Potency": "inactive"},
      {"smiles": "O=c1cc(-c2cccc3c2Sc2ccccc2S3)oc(N2CCOCC2)c1", "Potency": "18.6 µM (active)"},
      {"smiles": "COc1cc(Nc2ncc(F)c(Nc3ccc4c(n3)N(COP(=O)(O)O)C(=O)C(C)(C)O4)n2)cc(OC)c1OC", "Potency": "0.833 µM (active)"},
      {"smiles": "O=C(C[C@@H]1C/C=C\\CCC(=O)O[C@H](c2ccccc2)CNC1=O)NCc1ccc(Cl)cc1", "Potency": "inactive"},
      {"smiles": "COc1ccc(-c2oc3ncnc(N)c3c2-c2ccc(NC(=O)Nc3cc(C(F)(F)F)ccc3F)cc2)cc1", "Potency": "0.372 µM (active)"},
      {"smiles": "CC(c1cc2ccccc2s1)N(O)C(N)=O", "note": "(stereo not given)", "Potency": "inactive"},
      {"smiles": "Cn1cc(-c2cnn3c(N)c(Br)c(C4CCCNC4)nc23)cn1", "note": "(stereo not given)", "Potency": "0.468 µM (active)"},
      {"smiles": "Cn1cc(-c2cc(Oc3cc(F)c(NC(=O)C4(C(=O)Nc5ccccc5)CC4)cc3F)ccn2)cn1", "Potency": "0.742 µM (active)"}
    ]}
  ]
}
